# Test results from PubChem BioAssay (EPA / NIEHS).
# Activity calls are given as the source filed them. Rule for the calls: active = hit-call score of the fitted dose curve at least 0.9, where 1 is the maximum; inactive = score below 0.9.
# Molecular target: Hepatocyte nuclear factor 6 (Homo sapiens) (UniProt Q9UBC0)
# Assay: ATG_HNF6_CIS: Attagene CIS-FACTORIAL HepG2 Assay for human Hepatocyte Nuclear Factor 6 (HNF6) (AID 2282952)
# Conditions: HepG2 Attagene cis-factorial HNF6 reporter transcription; actives raise or lower the signal
# Procedure: ATG_CIS is a cell-based, multiplexed-readout assay that uses HepG2, a human liver cell line, with measurements taken at 24 hours after chemical dosing in a 24-well plate.ATG_HNF6_CIS is one of 52 assay component(s) measured or calculated from the ATG_CIS assay. It is designed to make measurements of mRNA induction, a form of inducible reporter, as detected with fluorescence intensity signals by Reverse transcription polymerase chain reaction (RT-PCR) and Capillary electrophoresis technology.Data from the assay component ATG_HNF6_CIS was analyzed into 1 assay endpoint. This assay endpoint, ATG_HNF6_CIS, was analyzed with bidirectional fitting relative to DMSO as the negative control and baseline of activity. Using a type of inducible reporter, measures of mRNA for gain or loss-of-signal activity can be used to understand the reporter gene at the transcription factor-level as they relate to the gene ONECUT1. Furthermore, this assay endpoint can be referred to as a primary readout, because this assay has produced multiple assay endpoints where this one serves a reporter gene function. To generalize the intended target to other relatable targets, this assay endpoint is annotated to the dna binding intended target family, where the subfamily is homeobox protein.
# Human liver HepG2 cells are transiently transfected with multiple reporter transcription units (MRTUs) in 6-well plates using FuGene 6 reagent (Roche; 3 ml FuGene/1 mg DNA). The MRTU constructs are regulated by a cis-regulating element (promoter). […] A major difference between the CIS and TRANS system is that in CIS activities of endogenous TFs are measured, whereas the TRANS assay evaluates changes in activities of exogenous, chimeric NR-Gal4 proteins. […] At the end of 24 hour incubation, total RNA was isolated using TriZol reagent (Invitrogen). The isolated RNA is then reverse-transcribed using oligo(dT) primer and Mo-MLV reverse transcriptase (Invitrogen) with DNAse I (Ambion) treatment for 30 min. The one-tenth of the produced cDNA was amplified by PCR using Taq DNA polymerase (Invitrogen) and two reporter sequence-specific primers. The PCR products were fluorescently labeled by primer extension with 6-arboxyfluorescein (6-FAM) 5'-labeled reporter sequence-specific primer (2 min at 95 C, 20 s at 68 C and 10 min at 72 C) and these products were digested with 5U of HpaI (New England Biolabs) for 2h at 37 C. The fragments were purified using Qiaquick PCR columns (Qiagen), analyzed on an ABI 3130xL genetic analyzer (Applied Biosystems) with peak positions identified by using a set of X-rhodamine (ROX)-labeled MapMarker1000 molecular weight standards (BioVentures). The raw capillary electrophoresis data was processed using Attagraph software (Attagene).
# Sequence of Hepatocyte nuclear factor 6 (Homo sapiens) (Q9UBC0 whole entry, looked up): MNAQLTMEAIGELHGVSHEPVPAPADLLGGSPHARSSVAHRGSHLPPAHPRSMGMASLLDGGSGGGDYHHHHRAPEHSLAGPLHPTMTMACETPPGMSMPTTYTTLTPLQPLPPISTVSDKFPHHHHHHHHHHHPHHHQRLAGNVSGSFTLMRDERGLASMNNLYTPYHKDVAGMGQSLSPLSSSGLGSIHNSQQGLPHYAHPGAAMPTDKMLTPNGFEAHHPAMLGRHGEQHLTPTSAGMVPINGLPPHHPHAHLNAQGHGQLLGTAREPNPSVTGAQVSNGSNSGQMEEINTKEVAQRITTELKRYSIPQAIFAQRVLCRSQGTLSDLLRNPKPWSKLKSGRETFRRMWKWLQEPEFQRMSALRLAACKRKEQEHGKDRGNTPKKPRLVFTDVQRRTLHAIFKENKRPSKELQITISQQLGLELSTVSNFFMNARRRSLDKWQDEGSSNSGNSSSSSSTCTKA
row,Structure (SMILES),outcome
1,CSc1ccc(Cl)cc1,inactive
2,O=S(=O)(O)c1ccc(Cl)cc1,inactive
3,C[C@]12CC[C@H]3C(=CCc4cc(O)ccc43)[C@@H]1CCC2=O,inactive
4,O=c1[nH]cccc1O,inactive
5,O=S(=O)(O)CCC(F)(F)C(F)(F)C(F)(F)C(F)(F)C(F)(F)C(F)(F)C(F)(F)C(F)(F)F,inactive
6,NC(=O)C(F)(F)C(F)(F)C(F)(F)C(F)F,inactive
7,NC(=O)C(F)(F)C(F)(F)C(F)(F)C(F)(F)C(F)(F)C(F)(F)C(F)(F)F,inactive
8,NC(=O)C(F)(F)C(F)(F)C(F)(F)F,inactive
9,CCOCN(C(=O)CS(=O)(=O)O)c1c(C)cccc1CC,inactive
10,CO[Si](CCCOCC1CO1)(OC)OC (stereo not given),inactive
11,CCC(Cc1c(I)cc(I)c(N)c1I)C(=O)O (stereo not given),inactive
12,CC(=O)c1ccccc1N,inactive
13,O=S(=O)(O)CCC(F)(F)C(F)(F)C(F)(F)C(F)(F)F,inactive
14,Cc1ccc(O)c(-n2nc3ccccc3n2)c1,inactive
15,OCCCc1cccnc1,inactive
16,CC(=O)C=O,inactive
17,CCOC(=O)CC(=O)C(F)(F)C(F)(F)F,inactive
18,Brc1nc2ccccc2s1,inactive
19,O=C1C=CC(=O)N1c1ccccc1,inactive
20,FC(F)(F)C(F)(F)C(F)(F)C(F)(F)C(F)(F)C(F)(F)C(F)(F)CCI,inactive

row,Structure (SMILES),outcome
1,CCCCCCCCCc1ccc(OCCO)cc1,inactive
2,CCCCOC(=O)C(C)O (stereo not given),inactive
3,O=C1c2ccccc2C(=O)c2c(Cl)cccc21,inactive
4,Nc1cccnc1N,inactive
5,CO[Si](C)(CCC(F)(F)C(F)(F)C(F)(F)C(F)(F)C(F)(F)C(F)(F)F)OC,inactive
6,c1ccc(C[P+](c2ccccc2)(c2ccccc2)c2ccccc2)cc1,inactive
7,Nc1c(Br)cc([N+](=O)[O-])cc1Br,inactive
8,Nc1cc([N+](=O)[O-])cc(Cl)c1O,inactive
9,CCCCCCCCn1sc(Cl)c(Cl)c1=O,inactive
10,CCCCOC(=O)[C@H](C)O,inactive
11,CCC(=O)OC(C)c1ccccc1 (stereo not given),inactive
12,CCC/C=C/CO,inactive
13,Cc1ccc2c(c1)OCC(=O)CO2,inactive
14,NC(O)(C(F)(F)F)C(F)(F)F,inactive
15,CCC(C)CO (stereo not given),inactive
16,CCOC(=O)CCC(C)=O,inactive
17,O=C(Cl)C(F)(F)C(F)(F)C(F)(F)C(F)(F)C(F)(F)C(F)(F)C(F)(F)F,inactive
18,CCN(CC)c1ccc2c(c1)Oc1cc(N(CC)CC)ccc1C21OC(=O)c2ccccc21,inactive
19,COCCC(=O)OC,inactive
20,FC(F)(F)C(F)(F)C(F)(F)CC1CO1 (stereo not given),inactive
